Screens (PubChem BioAssay)
BoNT F protease – blocks Botulinum neurotoxin F light chain protease | Multiplex microsphere protease cleavage assay, flow cytometry | inhibition, % at 10 µM | 0.22% of 360,000 active | AID 588497; in the data active = inhibition above about 35%, passing the limit was not always enough; inconclusive = no clear call, values can overlap the other calls; note: plate controls were buffer without enzyme for full effect and enzyme alone for no effect
Anthrax LF prot – anthrax lethal factor protease inhibition | P15917 | multiplex microsphere protease cleavage assay, LF | inhibition, % at 10 µM | 0.12% of 360,000 active | AID 588501; note: plate controls were buffer without enzyme for full effect and enzyme alone for no effect
BoNT-A LC inh2 – inhibitors of Botulinum neurotoxin A light chain protease; multiplex microsphere protease substrate cleavage, flow cytometry; inhibition, % at 10 µM; 0.17% of 360,000 active; note: plate controls were buffer without enzyme for full effect and enzyme alone for no effect
Autofluor counter – compound fluorescence in toxin protease inhibitor counterscreen; AID 624483; compound autofluorescence counterscreen, microsphere flow cytometry; active compounds read high; 3.1% of 360,000 active; fluorescence intensity (concentration not given with the values); in the data active = fluorescence intensity above about 16000; inconclusive = no clear call, values can overlap the other calls
SSB-PriA inh – blocks PriA binding to SSB C-terminal tail; AlphaScreen SSBct-PriA binding, biotinylated peptide; 0.6% of 430,000 active; inhibition, % at 33 µM; in the data active = inhibition mostly above about 37%, no sharp cut-off; inactive = mostly below about 20%;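 note: plate controls were negative control peptide for no effect and reference peptide for full effect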
Active calls of the source: *. Rows were chosen to be rich in hits. Some 3.1% of all compounds tested hit in one or more screens of this group. Cut-off read from the data, not from the text of the source, unless noted: active = inhibition above about 30%; inconclusive = no clear call, values can overlap the other calls; inactive = below that.

`Cc1csc(C(=O)Nc2ccc(-c3csc(Nc4cccnc4)n3)cc2)c1` gave SSB-PriA inh 12.
`CCCCSc1nnc(-c2ccc(NC(=O)CCc3ccccc3)cc2)n1C` gave BoNT F protease 5, Anthrax LF prot -11, BoNT-A LC inh2 3, Autofluor counter 20381* and SSB-PriA inh -14.
`CCN(CC)c1ccc(C=NNC(=O)c2cccc(N3CCCC3=O)c2)cc1` gave SSB-PriA inh 1.
`CN1C(=O)Cc2cc(NS(=O)(=O)c3ccc4c(c3)CCCC4)ccc21` gave SSB-PriA inh 5.
For Oc1c(Br)cc(Br)c2cccnc12 the results were BoNT F protease -8, Anthrax LF prot -2, BoNT-A LC inh2 -2, Autofluor counter 5289 and SSB-PriA inh -8.
`O=C(Nc1ncn[nH]1)c1ccc(Cl)c(S(=O)(=O)N2CCCCCC2)c1` gave BoNT F protease 0, Anthrax LF prot 3, BoNT-A LC inh2 -1, Autofluor counter 16856* and SSB-PriA inh -5.
`Cc1cccc(Cn2c(Cc3ccccc3)nc3ccccc32)c1` gave BoNT F protease 4, Anthrax LF prot -1, BoNT-A LC inh2 0, Autofluor counter 2047 and SSB-PriA inh -18.
For Nc1[nH]n(-c2ccccc2)c(=O)c1N=Nc1ccccc1 the results were BoNT F protease -4, Anthrax LF prot 0, BoNT-A LC inh2 0, Autofluor counter 4807 and SSB-PriA inh 75*.
`Cc1ccc(OCCC(=O)OCC(=O)N2CCN(S(=O)(=O)c3ccc(C)cc3)CC2)cc1` gave BoNT F protease -127, Anthrax LF prot -20, BoNT-A LC inh2 -83, Autofluor counter 26716* and SSB-PriA inh -7.
O=C(/C=C/c1ccc(F)cc1)NC(=S)NNC(=O)c1cnccn1 was read as BoNT F protease -17, Anthrax LF prot 0, BoNT-A LC inh2 -2, Autofluor counter 4528 and SSB-PriA inh 40*.
`CCOC(=O)c1sc(=S)n(-c2cc(F)ccc2F)c1N` gave BoNT F protease -5, Anthrax LF prot -3, BoNT-A LC inh2 -1, Autofluor counter 24008* and SSB-PriA inh -4.
Screening CC(=O)Nc1nc(=S)n(-c2ccccc2)[nH]1 returned BoNT F protease 2, Anthrax LF prot 0, BoNT-A LC inh2 2, Autofluor counter 22526* and SSB-PriA inh -21.
Screening Cc1ccc(S(=O)(=O)Nc2nc3ccc(S(C)(=O)=O)cc3s2)cc1 returned BoNT F protease -3, Anthrax LF prot 0, BoNT-A LC inh2 0, Autofluor counter 11164 and SSB-PriA inh 40*.
O=C(Nc1ccc2c(c1)OCO2)c1ccc2c(c1)OCO2 was read as BoNT F protease -13, Anthrax LF prot -5, BoNT-A LC inh2 -1, Autofluor counter 2457 and SSB-PriA inh 3.
Screening CC(=O)Nc1ccc(S(=O)(=O)N2CC(c3nc4ccc(C)cc4[nH]3)C2)cc1 returned SSB-PriA inh -5.
`O=C(CSc1nc2ccccc2c(=O)n1Cc1ccccc1)NCc1ccco1` gave BoNT F protease -2, Anthrax LF prot -2, BoNT-A LC inh2 0, Autofluor counter 10801 and SSB-PriA inh -12.
CCC(C)NC(=O)COC(=O)c1cc([N+](=O)[O-])ccc1Sc1nc(C)cs1 (stereo not given) was read as BoNT F protease 4, Anthrax LF prot 1, BoNT-A LC inh2 0, Autofluor counter 2864 and SSB-PriA inh -5.
COc1nn(C(C)C(=O)N2N=C(C(F)F)CC2(O)C(F)F)cc1[N+](=O)[O-] (stereo not given) was read as BoNT F protease -1, Anthrax LF prot 3, BoNT-A LC inh2 -1, Autofluor counter 20181* and SSB-PriA inh -6.
`Cc1[nH]c2ccccc2c1/C=C(\C#N)S(=O)(=O)c1ccccc1` gave BoNT F protease -2, Anthrax LF prot -2, BoNT-A LC inh2 0, Autofluor counter 20697* and SSB-PriA inh 1.
For CCOC(=O)N1CCC(n2c(SCC(=O)NCCC3=CCCCC3)nc3ccccc3c2=O)CC1 the results were BoNT F protease 9, Anthrax LF prot -1, BoNT-A LC inh2 7, Autofluor counter 19812* and SSB-PriA inh -10.
`CCN(CC)c1ccc(N=Cc2ccc(N(CC)CC)cc2O)cc1` gave BoNT F protease 7, Anthrax LF prot -4, BoNT-A LC inh2 inconclusive, Autofluor counter 22151* and SSB-PriA inh 20.
COCc1c(C(=O)NN=C(C)c2ccc(Cl)s2)nnn1-c1nonc1N was read as SSB-PriA inh -9.
`Cc1cccc(C(=O)Nc2ccc(Cl)cc2C(=O)c2ccccc2)c1` gave BoNT F protease -2, Anthrax LF prot -5, BoNT-A LC inh2 inconclusive, Autofluor counter 20672* and SSB-PriA inh -1.
`COc1ccc(OS(=O)(=O)c2ccc(N3C(=O)CCC3=O)cc2)cc1` gave BoNT F protease -5, Anthrax LF prot -17, BoNT-A LC inh2 0, Autofluor counter 3689 and SSB-PriA inh 2.
For O=c1c2ccccc2[nH]c(=S)n1CCN1CCCC1 the results were BoNT F protease 1, Anthrax LF prot -2, BoNT-A LC inh2 0, Autofluor counter 2182 and SSB-PriA inh 1.
